These results are taken from PubChem BioAssay (Tox21).

Assay [1] in a line: qHTS assay to identify small molecule agonists of the constitutive androstane receptor (CAR) signaling pathway - cell viability counter screen (AID 1224836). Also: nearly all actives have a fitted effect of over 45% in size. Put shortly:
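Cells were seeded and incubated 4 hrs. Compounds were added across 15 concentrations together with PK11195 at 0.75 uM final. Plates were incubated 23 hrs at 37 C. CellTiter-Fluor was added and fluorescence measured.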

A short description of assay [2]: qHTS assay to identify small molecule antagonists of the constitutive androstane receptor (CAR) signaling pathway - cell viability counter screen (AID 1224837). Also: nearly all actives have a fitted effect of over 45% in size. Put shortly:
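Fluorescence from CellTiter-Fluor served as the viability signal. Human hepatoma HepG2 cells stably bearing hCAR and CYP2B6-2.2kb received compound plus CITCO (50 nM final) for 23 hr.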

For assay [3], the target named is Nuclear receptor subfamily 1 group I member 3 (Homo sapiens) (UniProt Q14994). Kind of assay: qHTS assay to identify small molecule antagonists of the constitutive androstane receptor (CAR) signaling pathway (AID 1224838).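 Also: HepG2 cells stably expressing hCAR with CYP2B6 luciferase reporter stimulated by CITCO; nearly all actives have a fitted effect of over 40% in size.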 Put shortly: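 Quantitative HTS in double-stable HepG2-CYP2B6-hCAR cells. After 4 h plating, cells get compound (15 concentrations) and CITCO at 50 nM final, incubate 24 h at 37 C, then ONE-Glo luminescence is read.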
Nuclear receptor subfamily 1 group I member 3 (Homo sapiens), sequence (Q14994 whole entry, looked up): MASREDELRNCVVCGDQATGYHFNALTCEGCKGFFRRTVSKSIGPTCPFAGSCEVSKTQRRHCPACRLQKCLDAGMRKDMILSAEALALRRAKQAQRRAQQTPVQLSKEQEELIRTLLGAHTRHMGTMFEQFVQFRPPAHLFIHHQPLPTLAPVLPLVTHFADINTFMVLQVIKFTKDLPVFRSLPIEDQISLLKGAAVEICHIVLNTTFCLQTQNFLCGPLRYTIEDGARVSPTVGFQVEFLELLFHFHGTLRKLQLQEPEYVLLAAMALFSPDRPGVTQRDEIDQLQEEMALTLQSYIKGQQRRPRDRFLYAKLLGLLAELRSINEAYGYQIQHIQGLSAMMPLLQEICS

For assay [4] the target is unchanged. In words: qHTS assay to identify small molecule agonists of the constitutive androstane receptor (CAR) signaling pathway (AID 1224839).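 Also: HepG2 cells stably carrying human CAR and a CYP2B6 luciferase reporter; nearly all actives have a fitted effect of over 15% in size.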 The gist of the method:
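Cells were plated and incubated 4 hrs, then dosed with compounds at 15 concentrations. PK11195 was added to 0.75 uM final. After 24 hrs at 37 C, luciferase luminescence was measured.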
On the technique in general: qHTS replaces the single test concentration by a dilution series.

Assay [5] can be described thus: qHTS assay to identify small molecule antagonists of the estrogen related receptor signaling pathway with the pleiotropic PPARgamma coactivator (PGC) from Tox21 10K library - cell viability counter screen (AID 1224840; active = well fitted cell-killing curve with a large enough effect in the repeat runs, not every such curve was filed as active; also: nearly all actives have a fitted effect of over 40% in size). Put shortly:
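Compounds in DMSO, alongside positive and negative controls, were pinned onto PGC/ERR cells (2,000 per well). Exposure lasted 17.5 hours at 37 C, followed by a 30-minute CellTiter-Fluor incubation and fluorescence reading.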

Assay [6] addresses Thyrotropin receptor (Homo sapiens) (UniProt P16473). In words: qHTS assay to identify small molecule agonists of the thyroid stimulating hormone receptor (TSHR) signaling pathway (AID 1224843; calls by dose curve; also: nearly all actives have a fitted effect of over 45% in size; also: potency is read from the fitted curve at half-maximal effect). The gist of the method:
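Screening of the Tox21 10K collection used HEK293 cells engineered with TSHR at 800 cells per well. After a 30-min room-temperature compound exposure, HTRF cAMP reagents were added and fluorescence recorded 1 h later.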

Assay [7] in a line: qHTS assay to identify small molecule agonists of the hypoxia (HIF-1) signaling pathway - cell viability counter screen (AID 1224844; calls by dose curve; also: nearly all actives have a fitted effect of over 50% in size; also: potency is read from the fitted curve at half-maximal effect). The gist of the method: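 Luminescent ATP content (CellTiter-Glo, 30 min, room temperature) served as the viability measure in HRE-bla ME-180 cells exposed to compounds for 17 hrs in low-serum medium (0.5% dialyzed FBS).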
Assay [8] in a line: qHTS assay to identify small molecule agonists of H2AX (AID 1224845; active = well fitted activation curve with a large enough effect in the signal ratio in the repeat runs, not every such curve was filed as active; the % refers to the signal ratio). The gist of the method:
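Phospho-H2AX Ser139 measured by HTRF (ex 320 nm; em 665 and 620 nm) after 24 hr antibody incubation. Compounds, 15 concentrations, 0.76% DMSO, were applied to CHO-K1 cells for 3hr at 37C before lysis.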

The nature of assay [9]: qHTS assay to identify small molecule agonists of the hypoxia (HIF-1) signaling pathway (AID 1224846; active = well fitted activation curve with a large enough effect in the signal ratio in the repeat runs, not every such curve was filed as active; the % refers to the signal ratio). The gist of the method: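 Measured by blue/green FRET after loading CCF4-AM: beta-lactamase expressed from a hypoxia response element in ME-180 cells. Test agents were delivered in DMSO and left 17 hrs; cells had been plated 5 hrs earlier in low-serum (0.5% dialyzed FBS) medium.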

Assay [10] is described as follows: qHTS assay to identify small molecule agonists of H2AX - cell viability counter screen (AID 1224847; calls by dose curve; also: top concentration of the series differs between compounds; nearly all actives have a fitted effect of over 30% in size). The gist of the method:
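Cytotoxicity counter screen in wild-type CHO-K1 cells: a 3 hr compound treatment at 37C across 15 concentrations, followed by CellTiter-Glo luminescence to gauge viable cells.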

A short description of assay [11]: qHTS RealTime-Glo MT Cell Viability Assay in HepG2 cells - 24 hour (AID 1224867). Also: nearly all actives have a fitted effect of over 50% in size. The gist of the method: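 Real-time, nonlytic viability: 600 HepG2 cells/well mixed with NanoLuc enzyme plus prosubstrate; 5 h settle, compound (DMSO) added by pintool; luminescence monitored over 40 h at 37 C.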
Assay [12] is described as follows: qHTS RealTime-Glo MT Cell Viability Assay in HEK293 cells - 32 hour (AID 1224868). Also: nearly all actives have a fitted effect of over 50% in size. Also: potency is read from the fitted curve at half-maximal effect. Put shortly: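 Cells + reagent dispensed (600 cells/well, HEK293) → 5 h at 37 C/5% CO2 → 23 nL compound in DMSO pinned → 40 h at 37 C → luminescence read at 0, 8, 16, 24, 32, 40 h.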
The nature of assay [13]: A CellTox Green Cytotoxicity Assay to monitor cytotoxicity in HEK293 cells - 0 hour (AID 1224869). Also: nearly all actives have a fitted effect of over 50% in size. The gist of the method: (§1)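 Each value comes from one timepoint of a single continuous run in which HEK293 cells with CellTox Green were exposed to compound for up to 40 h at 37 C, dye fluorescence rising with cell death.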
Assay [14] in a line: qHTS RealTime-Glo MT Cell Viability Assay in HepG2 cells - 40 hour (AID 1224870). Also: nearly all actives have a fitted effect of over 50% in size. The gist of the method: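 Real-time viability: cells seeded at 600 per well together with NanoLuc and cell-permeant prosubstrate, compounds added after 5 h incubation. Luminescence tracked at 0, 8, 16, 24, 32 and 40 h of exposure.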
Assay [15] can be described thus: A CellTox Green Cytotoxicity Assay to monitor cytotoxicity in HEK293 cells - 40 hour (AID 1224871). Also: nearly all actives have a fitted effect of over 45% in size. Also: potency is read from the fitted curve at half-maximal effect. The gist of the method: as §1
Assay [16] is described as follows: qHTS assay to identify small molecule agonists of the estrogen related receptor signaling pathway with the pleiotropic PPARgamma coactivator (PGC) from Tox21 10K library (AID 1224842). Also: nearly all actives have a fitted effect of over 15% in size. The gist of the method: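 Luminescence from One-Glo (30 min, room temperature) measured after PGC/ERR cells had 18 h at 37 C with pinned compound (23 nL in DMSO). Cells had been seeded at 2,000 per well and pre-incubated 6 h.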

Assay [17] can be described thus: qHTS assay to identify small molecule antagonists of the estrogen related receptor (ERR) signaling pathway from Tox21 library (AID 1224848). Also: nearly all actives have a fitted effect of over 50% in size. Put shortly: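 Antagonist-mode screen of the Tox21 10K library in an NTP-provided ERR reporter cell line; 18 h compound exposure at 37 C, luminescence measured with ONE-Glo.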
Assay [18] in a line: qHTS assay to identify small molecule agonists of the estrogen related receptor (ERR) signaling pathway from Tox21 library (AID 1224849; calls by dose curve; also: nearly all actives have a fitted effect of over 15% in size). The note with it: ERR reporter cell line, ONE-Glo luciferase, 18 h; at 92.4 µM (top of the series) unless noted. Put shortly:
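We plated ERR reporter cells, waited 6 h, added compounds in DMSO by pin tool and incubated them 18 h at 37 C. ONE-Glo was then added and luminescence read after 30 min.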

Assay [19] can be described thus: qHTS assay to identify small molecule antagonists of the estrogen related receptor signaling pathway with the pleiotropic PPARgamma coactivator (PGC) from Tox21 10K library (AID 1224841; call rule not given here). Put shortly: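 Compound exposure ran 18 hours at 37 C in PGC/ERR cells (2,000/well) that had first rested 6 hours in a 37 C/5% CO2 incubator. Luciferase activity was then detected with One-Glo after a 30-minute room-temperature step.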

The target of assay [20] is Luciferin 4-monooxygenase (Photinus pyralis) (UniProt P08659). In words: qHTS assay to identify small molecule inhibitors of firefly luciferase (AID 1224835). Also: nearly all actives have a fitted effect of over 25% in size. Also: potency is read from the fitted curve at half-maximal effect. Put shortly:
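Inhibition of purified Photinus luciferase is measured by luminescence. Substrate levels (D-luciferin, ATP) sit at their KM values. Each compound is tested in a concentration series.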

A number with no mark means an inactive call. Inconclusive results are not listed. Activity calls are given as the source filed them. Unless noted, calls follow the shape of the dose curve; as a rule, active = well fitted curve in the direction sought with a large enough effect in the repeat runs; inconclusive = weak or mixed curves; inactive = no such curve, though single readings can be large; an effect the other way counts as inactive or inconclusive.
% is scaled to controls: 0 for no effect and ±100 for the full control effect.

Luciferin 4-monooxygenase (Photinus pyralis), sequence (P08659 whole entry, looked up): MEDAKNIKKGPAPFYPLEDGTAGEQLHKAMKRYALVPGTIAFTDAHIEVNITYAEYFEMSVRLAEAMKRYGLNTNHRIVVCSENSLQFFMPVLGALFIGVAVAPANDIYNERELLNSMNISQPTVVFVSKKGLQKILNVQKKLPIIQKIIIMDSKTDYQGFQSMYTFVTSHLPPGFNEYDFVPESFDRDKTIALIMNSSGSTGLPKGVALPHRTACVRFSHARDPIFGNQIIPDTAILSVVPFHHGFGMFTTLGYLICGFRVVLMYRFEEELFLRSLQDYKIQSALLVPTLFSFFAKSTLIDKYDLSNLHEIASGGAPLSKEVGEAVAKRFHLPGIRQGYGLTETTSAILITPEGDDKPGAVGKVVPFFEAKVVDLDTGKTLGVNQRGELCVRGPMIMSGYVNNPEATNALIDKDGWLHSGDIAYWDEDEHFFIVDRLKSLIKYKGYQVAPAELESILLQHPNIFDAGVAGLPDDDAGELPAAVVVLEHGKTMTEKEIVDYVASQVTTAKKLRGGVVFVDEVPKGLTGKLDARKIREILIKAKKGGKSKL
Thyrotropin receptor (Homo sapiens), sequence (P16473 whole entry, looked up): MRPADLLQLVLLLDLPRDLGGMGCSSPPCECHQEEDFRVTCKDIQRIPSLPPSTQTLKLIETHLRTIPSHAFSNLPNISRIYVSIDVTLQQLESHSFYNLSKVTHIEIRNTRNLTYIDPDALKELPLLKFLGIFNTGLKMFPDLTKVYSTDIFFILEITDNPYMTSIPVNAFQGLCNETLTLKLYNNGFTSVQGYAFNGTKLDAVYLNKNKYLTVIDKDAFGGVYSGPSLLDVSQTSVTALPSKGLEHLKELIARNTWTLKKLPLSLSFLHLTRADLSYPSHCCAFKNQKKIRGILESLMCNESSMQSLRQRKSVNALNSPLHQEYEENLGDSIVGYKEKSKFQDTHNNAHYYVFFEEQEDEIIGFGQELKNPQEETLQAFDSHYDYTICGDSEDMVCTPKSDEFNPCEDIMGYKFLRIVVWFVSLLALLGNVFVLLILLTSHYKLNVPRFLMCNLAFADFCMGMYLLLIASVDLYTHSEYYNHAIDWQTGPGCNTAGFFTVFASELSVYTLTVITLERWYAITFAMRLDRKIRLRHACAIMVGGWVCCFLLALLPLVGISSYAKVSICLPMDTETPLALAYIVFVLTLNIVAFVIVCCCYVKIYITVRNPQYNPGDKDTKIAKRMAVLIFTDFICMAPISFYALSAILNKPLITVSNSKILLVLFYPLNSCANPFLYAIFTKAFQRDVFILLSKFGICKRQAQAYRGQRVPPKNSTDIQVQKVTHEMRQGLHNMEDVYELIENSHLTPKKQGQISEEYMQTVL

In the case of `CN/C(=N\[N+](=O)[O-])NCC1CCOC1` (centres undefined), the Potency result in assay [1], in [2], in assay [3], in assay [4], in assay [5] and in assay [6] was “inactive” in each case. Besides, the Potency result in [7], in assay [8], in assay [10], in [11], in assay [12] and in assay [13] was “inactive” each time. The Potency entry in assay [14] and in [15] was “inactive” each time. For the same compound, in [9], the compound was called inactive.

With `CCCCCCBr`, the Potency entry in assay [1], in assay [3], in assay [5], in assay [6], in assay [7] and in [8] was “inactive” throughout. The Potency entry in assay [10], in assay [17], in assay [11], in assay [12], in [13] and in assay [14] was “inactive” each time. Further, the call in assay [16] and in assay [9] was inactive. The activity change, positive = activation in [18] is 0.352%.

Consider `COC(=O)COc1ccc(Cl)cc1Cl`, for which the Potency entry in assay [2], in assay [5], in assay [19], in [7], in [8] and in [17] was “inactive” in each case. Also, the Potency entry in [11], in [12], in assay [13], in assay [14] and in [15] was “inactive” each time. The outcome in assay [16] and in assay [9] was inactive. Besides, the activity change, positive = activation in assay [18] is 8.64%.

Take `CCOC(=O)C(c1c(O)c2ccccc2oc1=O)c1c(O)c2ccccc2oc1=O`: the Potency entry in assay [2], in assay [4], in assay [5], in assay [6], in assay [8] and in [11] was “inactive” in each case. Also, the Potency result in [12], in assay [13], in assay [14] and in assay [15] was “inactive” throughout.

Turning to `COc1cccc(C(=O)NN(C(=O)c2cc(C)cc(C)c2)C(C)(C)C)c1C`, the Potency entry in assay [20], in assay [3], in [4], in assay [5], in assay [19] and in [6] was “inactive” in each case. Also, the Potency entry in assay [7], in assay [8], in [10], in assay [12], in assay [13] and in [14] was “inactive” throughout. Moreover, the Potency entry in [15] was “inactive”. Moreover, the compound was classed as inactive in assay [16] and in assay [9]. Also, the activity change, positive = activation in assay [18] was -24.8%.

Turning to `CC(C)(C)NCC(O)c1cc(Cl)c(N)c(Cl)c1` (centres undefined), the Potency entry in [20], in assay [5], in assay [19], in assay [7], in assay [10] and in [17] was “inactive” each time. Besides, the Potency result in [11], in [12], in assay [13], in assay [14] and in assay [15] was “inactive” each time. Further, the compound was classed as inactive in assay [16] and in assay [9]. In addition, the Potency in assay [6] is 0.0021 µM (active). Moreover, the activity change, positive = activation in [18] is 6.3% [at 42.5 µM].

As for `CNC(=O)Oc1cccc(C(C)C)c1`, the Potency entry in [1], in [3], in [5], in assay [6], in assay [7] and in [8] was “inactive” in each case. The Potency result in assay [11], in [13], in assay [14] and in assay [15] was “inactive” each time. Further, in assay [9], the compound was called inactive.

In the case of `CC1=C(C(=O)Nc2ccccc2)S(=O)(=O)CCO1`, the Potency entry in [20], in assay [2], in assay [6], in assay [8], in assay [10] and in assay [11] was “inactive” throughout. In [13], the Potency entry was “inactive”.

As to `c1cc[c]([Hg][c]2ccccc2)cc1`, the Potency is 17.8 µM (active) in [20], 49 µM (active) in [7], 30.9 µM (active) in [12] and 34.7 µM (active) in [15]. Moreover, the Potency entry in assay [2], in assay [6], in assay [10], in assay [11], in assay [13] and in [14] was “inactive” in each case.

Consider `C[C@]12CC[C@H]3[C@@H](CC=C4C[C@@H](O)CC[C@@]43C)[C@@H]1CC[C@@H]2O`, for which the Potency result in [1], in [2], in [5], in [7], in assay [8] and in assay [10] was “inactive” in each case. Moreover, the Potency result in assay [11], in assay [12], in assay [13], in assay [14] and in [15] was “inactive” throughout.
